From PubChem BioAssay (NCATS)
Records with an inconclusive call do not appear. A call without a number means that no potency is given here. Unmarked numbers belong to inactive results. Calls of active or inactive are those of the source. Calls come from the whole dose curve; as a rule, active = well fitted curve in the direction sought with a large enough effect; inconclusive = small, poorly fitted or top-dose-only effect, or another doubt; inactive = no such curve, though single readings can be large; an effect the other way counts as inactive or inconclusive.

Experiments:
[1] = qHTS for Inhibitors of Plasmodium falciparum (DD2) proliferation (AID 504314);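 note: parasite DNA measured by SYBR Green fluorescence after red cell lysis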
Method in brief: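 SYBR Green growth assay: 72 h compound exposure of infected red cells (2.5% hematocrit, 0.3% parasitemia), then lysis and overnight dye staining, fluorescence 485/535 nm. Values scaled between DMSO and 0.29 uM artemisinin controls.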

[2] = qHTS for Inhibitors of Plasmodium falciparum (7G8) proliferation (AID 504316); note: nearly all actives have a fitted effect of over 65% in size; note: potency is the fitted concentration of half-maximal effect
Method in brief: (§1)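 Parasite growth measured as SYBR Green DNA fluorescence (ex 485, em 535 nm) after overnight lysis following 72 h culture at 37 °C, 0.3% parasitemia, 2.5% hematocrit. Values normalized against DMSO and 0.29 uM artemisinin controls, with plate-stack correction.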

[3] = qHTS for Inhibitors of Plasmodium falciparum (HB3) proliferation (AID 504318); note: nearly all actives have a fitted effect of over 60% in size; note: potency is the fitted concentration of half-maximal effect
Method in brief: as §1

[4] = qHTS for Inhibitors of Plasmodium falciparum (CP250) proliferation (AID 504320)
Method in brief: as §1

CCN1C(=O)N(C)[C@@H](c2ccccc2)C(C(C)=O)=C1C
Potency [1]: inactive | Potency [2]: inactive | Potency [3]: inactive | Potency [4]: inactive

COC(=O)C1=C(C(=O)OC)[C@@H]2Nc3ccccc3[C@@]23C[C@@H](C(=O)OC)N(C(=O)c2cc(C)oc2C)C3=N1
Potency [1]: inactive | Potency [2]: 1.69 µM (active) | Potency [3]: 1.69 µM (active) | Potency [4]: inactive

CCN1C(=O)N(S(=O)(=O)c2ccc(C)cc2)[C@@H](c2ccccc2)C(C(=O)OC)=C1C
Potency [1]: inactive | Potency [2]: inactive | Potency [3]: inactive | Potency [4]: inactive

CC1(OC(=O)C2CCCC2)C(=O)C=C2C=C(c3ccsc3)N(c3ccccc3)C=C2C1=O (stereo unspecified)
Potency [1]: inactive | Potency [2]: inactive | Potency [3]: inactive | Potency [4]: inactive

COc1ccc(-c2nc3c(c4c2C[C@H](c2ccccc2)OC4)CN(S(=O)(=O)c2ccc(C#N)cc2)CC3)c(C)c1
Potency [1]: inactive | Potency [2]: 1.51 µM (active) | Potency [4]: inactive

CCC(=O)N1C2=C(c3ccccc3[C@@H]1CC(=O)Nc1ccc3ccccc3c1)[C@@H]1C(=O)N(c3ccccc3)C(=O)[C@@H]1[C@H](C)C2
Potency [1]: inactive | Potency [2]: 1.9 µM (active) | Potency [4]: inactive

COCCN1C=C2C(=O)C(C)(OC(=O)CCc3ccccc3)C(=O)C=C2C=C1c1ccc(C#N)cc1 (stereo unspecified)
Potency [1]: inactive | Potency [2]: inactive | Potency [3]: inactive

CCOC(=O)CN1C(=O)N[C@@H](c2cccc(C(F)(F)F)c2)[C@@H](C(=O)OC)[C@H]1C
Potency [1]: inactive | Potency [2]: inactive | Potency [3]: inactive | Potency [4]: inactive

CC(C)CN1C=C2C(=O)C(C)(OC(=O)CCc3ccccc3)C(=O)C=C2C=C1c1ccc(C#N)cc1 (stereo unspecified)
Potency [1]: inactive | Potency [2]: inactive | Potency [3]: inactive | Potency [4]: inactive

CC1(OC(=O)C2CCCC2)C(=O)C=C2C=C(c3ccsc3)N(CCc3c[nH]c4ccccc34)C=C2C1=O (stereo unspecified)
Potency [1]: inactive | Potency [2]: inactive | Potency [4]: inactive

COC(=O)C(C(=O)OC)C1c2ccccc2C=C(C)N1C(=O)OC (stereo unspecified)
Potency [1]: inactive | Potency [2]: inactive | Potency [3]: inactive | Potency [4]: inactive

Cc1ccc(S(=O)(=O)N2CCc3nc(-c4ccccc4)c4c(c3C2)CO[C@@H](C)C4)cc1
Potency [1]: inactive | Potency [2]: inactive | Potency [3]: inactive

CCCCC1=CC2=CC(=O)C(C)(OC(=O)CC)C(=O)C2=CN1CCOC (stereo unspecified)
Potency [1]: inactive | Potency [2]: inactive | Potency [3]: inactive | Potency [4]: inactive

COC(=O)C1=C(C(=O)OC)[C@@H]2Nc3ccccc3[C@@]23C[C@@H](C(=O)OC)N(S(=O)(=O)c2c(C)noc2C)C3=N1
Potency [1]: inactive | Potency [2]: inactive | Potency [3]: inactive | Potency [4]: inactive

C=CCN1C=C2C(=O)C(C)(OC(=O)CC)C(=O)C=C2C=C1CCCC (stereo unspecified)
Potency [1]: inactive | Potency [2]: inactive | Potency [3]: inactive | Potency [4]: inactive

COC(=O)[C@@H]1[C@@H](C)N(Cc2ccccc2)C(=O)N[C@H]1c1cccc(C(F)(F)F)c1
Potency [1]: inactive | Potency [2]: inactive | Potency [3]: inactive | Potency [4]: inactive

COC(=O)C1=C(C(=O)OC)[C@@H]2N(C)c3ccc(OC)cc3[C@@]23C[C@@H](C(=O)OC)N(S(=O)(=O)c2ccc(C#N)cc2)C3=N1
Potency [1]: inactive | Potency [2]: 1.69 µM (active) | Potency [4]: inactive

CCCCc1nc2c(c3c1C[C@H](C)OC3)CN(S(=O)(=O)c1c(C)noc1C)CC2
Potency [1]: inactive | Potency [2]: inactive | Potency [3]: inactive | Potency [4]: inactive

CC1(OC(=O)CCc2ccccc2)C(=O)C=C2C=C(c3ccc(C#N)cc3)N(c3ccccc3)C=C2C1=O (stereo unspecified)
Potency [1]: inactive | Potency [2]: inactive | Potency [3]: inactive | Potency [4]: inactive

COc1ccc(-c2nc3c(c4c2C[C@H](c2ccccc2)OC4)CN(S(=O)(=O)c2c(C)noc2C)CC3)c(C)c1
Potency [1]: inactive | Potency [2]: 1.69 µM (active) | Potency [3]: 2.13 µM (active)

CCCCC1=CC2=CC(=O)C(C)(OC(=O)CC)C(=O)C2=CN1CCc1ccccn1 (stereo unspecified)
Potency [1]: inactive | Potency [2]: inactive | Potency [4]: inactive

CC#CCN1c2ccccc2[C@]23C[C@@H](C(=O)OC)N(C(=O)c4cccs4)C2=NC(C(=O)OC)=C(C(=O)OC)[C@H]13
Potency [1]: inactive | Potency [2]: inactive | Potency [3]: inactive

CCCCC1=CC2=CC(=O)C(C)(OC(=O)CC)C(=O)C2=CN1Cc1ccc2c(c1)OCO2 (stereo unspecified)
Potency [1]: inactive | Potency [2]: inactive | Potency [3]: inactive

CCOC(=O)CCCNC(=O)N1CCc2nc(COc3ccccc3)c3c(c2C1)CO[C@@H](C)C3
Potency [1]: inactive | Potency [2]: 1.51 µM (active) | Potency [4]: inactive

COC(=O)CCC(=O)OC1(C)C(=O)C2=CN(C3CCCC3)C(c3ccc(OC)cc3)=CC2=C(Br)C1=O (stereo unspecified)
Potency [1]: inactive | Potency [2]: inactive | Potency [4]: inactive

CCCCC1=CC2=CC(=O)C(C)(OC(=O)CC)C(=O)C2=CN1CCCCO (stereo unspecified)
Potency [1]: inactive | Potency [2]: inactive | Potency [4]: inactive
